Inconclusive results are not listed. Calls of active or inactive are those of the source. Rule for the calls: active = hit-call score of the fitted dose curve at least 0.9, where 1 is the maximum; inconclusive = response in the unintended direction; inactive = score below 0.9.
Columns and labels:
[1] = target: human MET Proto-Oncogene, Receptor Tyrosine Kinase (MET), MET (gene 4233) (UniProt P08581); test: NVS_ENZ_hMet: NovaScreen (NVS) Enzymatic Assay for human MET Proto-Oncogene, Receptor Tyrosine Kinase (MET) (AID 2283180)
Protocol: (§1) NVS_ENZ_hMet is a biochemical, single-readout assay that uses extracted gene-proteins in a cell-free assay. Measurements were taken 1 hour after chemical dosing in a 384-well plate.NVS_ENZ_hMet is one of one assay component(s) measured or calculated from the NVS_ENZ_hMet assay. It is designed to make measurements of enzyme activity, a form of enzyme reporter, as detected with fluorescence intensity signals by Fluorescence and electrophoretic mobility shift technology.Data from the assay component NVS_ENZ_hMet was analyzed into 1 assay endpoint. This assay endpoint, NVS_ENZ_hMet, was analyzed in the positive analysis fitting direction relative to DMSO as the negative control and baseline of activity. Using a type of enzyme reporter, loss-of-signal activity can be used to understand changes in the enzymatic activity as they relate to the gene MET. Furthermore, this assay endpoint can be referred to as a primary readout, because this assay has produced multiple assay endpoints where this one serves a enzymatic activity function. To generalize the intended target to other relatable targets, this assay endpoint is annotated to the kinase intended target family, where the subfamily is receptor tyrosine kinase.
(§2) Binding assays used specific radioligands (tritiated, iodinated) with non-radioactive competitive displacement ligands in agonist or antagonist protocols (as indicated) and various reference compounds and inhibitors to titrate specific binding to receptors and transporters. Most enzyme assays (CYPs, kinases, phosphatases, proteases, HDACs) used recombinant protein and specific substrates (fluorescence mostly, some colorimetric and radioactive) and inhibitors, followed by a biochemical separation of substrate and product. All assays for the biochemical HTS were initially run in duplicate at a single concentration (10 uM for CYP450 assays and 25 uM for all others). Assay-chemical combinations meeting a pre-defined threshold (e.g., 30% inhibition and other criteria defined below) were then run in singleton concentration-response format with maximum concentration of 20 uM for CYPs and 50 uM for all others. Each assay was run with positive and negative controls, and concurrent controls on every plate. The follow-up (secondary) screen tested active chemical-pairs in concentration series, as well as a few additional assays not tested in the primary screen, some selected negative inactives, and several cases re-run in the concentration series for confirmatory purposes.

[2] = target: human Matrix Metalloproteinase-2 (MMP2), MMP2 (gene 4313) (UniProt P08253); test: NVS_ENZ_hMMP2: NovaScreen (NVS) Enzymatic Assay for human Matrix Metalloproteinase-2 (MMP2) (AID 2283184)
Method in brief: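 Cell-free recombinant MMP2 activity with a fluorescent substrate, read 1 h after dosing. Primary screen in duplicate at 25 uM; actives then run in concentration series; loss of signal fitted versus DMSO.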

[3] = target: human Mitogen- and Stress-activated Protein Kinase-1 (Msk1), RPS6KA5 (gene 9252) (UniProt O75582); test: NVS_ENZ_hMsk1: NovaScreen (NVS) Enzymatic Assay for human Mitogen- and Stress-activated Protein Kinase-1 (Msk1) (AID 2283187)
Protocol: as §1, with “NVS_ENZ_hMsk1” for “NVS_ENZ_hMet”, “plate.NVS_ENZ_hMsk1” for “plate.NVS_ENZ_hMet”, “NVS_ENZ_hMsk1,” for “NVS_ENZ_hMet,”, “RPS6KA5.” for “MET.”, “serine/threonine” for “receptor tyrosine”
Binding assays used specific radioligands (tritiated, iodinated) with non-radioactive competitive displacement ligands in agonist or antagonist protocols (as indicated) and various reference compounds and inhibitors to titrate specific binding to receptors and transporters. Most enzyme assays (CYPs, kinases, phosphatases, proteases, HDACs) used recombinant protein and specific substrates (fluorescence mostly, some colorimetric and radioactive) and inhibitors, followed by a biochemical separation of substrate and product. All assays for the biochemical HTS were initially run in duplicate at a single concentration (10 uM for CYP450 assays and 25 uM for all others). […]

[4] = target: human NIMA (Never In Mitosis Gene A)-Related Kinase 2 (NEK2), NEK2 (gene 4751) (UniProt P51955); test: NVS_ENZ_hNEK2: NovaScreen (NVS) Enzymatic Assay for human NIMA (Never In Mitosis Gene A)-Related Kinase 2 (NEK2) (AID 2283188)
Protocol: as §1, with “NVS_ENZ_hNEK2” for “NVS_ENZ_hMet”, “plate.NVS_ENZ_hNEK2” for “plate.NVS_ENZ_hMet”, “NVS_ENZ_hNEK2,” for “NVS_ENZ_hMet,”, “NEK2.” for “MET.”, “serine/threonine” for “receptor tyrosine”
as §2, with “Assay-chemical combinations meeting a pre-defined threshold (e.g., 30% inhibition and other criteria defined below) were then run in singleton concentration-response format with maximum concentration of 20 uM for CYPs and 50 uM for all others.” left out

[5] = target: human p21 Activated Kinase 4 (PAK4), PAK4 (gene 10298) (UniProt O96013); test: NVS_ENZ_hPAK4: NovaScreen (NVS) Enzymatic Assay for human p21 Activated Kinase 4 (PAK4) (AID 2283189)
Protocol: as §1, with “NVS_ENZ_hPAK4” for “NVS_ENZ_hMet”, “plate.NVS_ENZ_hPAK4” for “plate.NVS_ENZ_hMet”, “NVS_ENZ_hPAK4,” for “NVS_ENZ_hMet,”, “PAK4.” for “MET.”, “serine/threonine” for “receptor tyrosine”
as §2, with “Assay-chemical combinations meeting a pre-defined threshold (e.g., 30% inhibition and other criteria defined below) were then run in singleton concentration-response format with maximum concentration of 20 uM for CYPs and 50 uM for all others.” left out

[6] = target: human MAP Kinase-Activated Protein Kinase 2 (MAPKAPK2), MAPKAPK2 (gene 9261) (UniProt P49137); test: NVS_ENZ_hMAPKAPK2: NovaScreen (NVS) Enzymatic Assay for human MAP Kinase-Activated Protein Kinase 2 (MAPKAPK2) (AID 2283178)
Method in brief: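 Cell-free recombinant human MAPKAPK2 activity measured by fluorescence with electrophoretic mobility shift separation of substrate and product, 1 hr after dosing. Loss of signal versus DMSO; primary screen at 25 uM, concentration-response up to 50 uM.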

[7] = target: human Matrix Metalloproteinase-1 (MMP1), MMP1 (gene 4312) (UniProt P03956); test: NVS_ENZ_hMMP1: NovaScreen (NVS) Enzymatic Assay for human Matrix Metalloproteinase-1 (MMP1) (AID 2283181)
Method in brief: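 Human MMP1 enzyme activity measured by fluorescence 1 h after dosing, cell-free, with a specific substrate. Screened in duplicate at 25 uM; hits (e.g. 30% inhibition) run in concentration-response up to 50 uM; loss of signal versus DMSO.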

[8] = target: human Matrix Metalloproteinase-3 (MMP3), MMP3 (gene 4314) (UniProt P08254); test: NVS_ENZ_hMMP3: NovaScreen (NVS) Enzymatic Assay for human Matrix Metalloproteinase-3 (MMP3) (AID 2283185)
Method in brief: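 Cell-free recombinant human MMP3 activity, fluorescence intensity read 1 h after dosing. Primary screen duplicate at 25 uM, actives retested in concentration series; loss of signal vs DMSO baseline.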

[9] = target: human Matrix Metalloproteinase-7 (MMP7), MMP7 (gene 4316) (UniProt P09237); test: NVS_ENZ_hMMP7: NovaScreen (NVS) Enzymatic Assay for human Matrix Metalloproteinase-7 (MMP7) (AID 2283183)
Method in brief: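 Cell-free fluorescence enzymatic assay read 1 h after compound addition, activity loss analyzed against DMSO. Primary duplicate testing at 25 uM; compounds meeting threshold rerun in singleton concentration-response up to 50 uM.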

[10] = target: human Phosphodiesterase 4A1 (PDE4A1), PDE4A (gene 5141) (UniProt P27815); test: NVS_ENZ_hPDE4A1: NovaScreen (NVS) Enzymatic Assay for human Phosphodiesterase 4A1 (PDE4A1) (AID 2283191)
Method in brief: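 Cell-free recombinant human PDE4A1 with fluorescent substrate; product separated by electrophoretic mobility shift, 1 h. Screened at 25 uM, then up to 50 uM in concentration-response; loss of signal fitted against DMSO.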

Chain of human Mitogen- and Stress-activated Protein Kinase-1 (Msk1), RPS6KA5 (gene 9252) (O75582 whole entry, looked up): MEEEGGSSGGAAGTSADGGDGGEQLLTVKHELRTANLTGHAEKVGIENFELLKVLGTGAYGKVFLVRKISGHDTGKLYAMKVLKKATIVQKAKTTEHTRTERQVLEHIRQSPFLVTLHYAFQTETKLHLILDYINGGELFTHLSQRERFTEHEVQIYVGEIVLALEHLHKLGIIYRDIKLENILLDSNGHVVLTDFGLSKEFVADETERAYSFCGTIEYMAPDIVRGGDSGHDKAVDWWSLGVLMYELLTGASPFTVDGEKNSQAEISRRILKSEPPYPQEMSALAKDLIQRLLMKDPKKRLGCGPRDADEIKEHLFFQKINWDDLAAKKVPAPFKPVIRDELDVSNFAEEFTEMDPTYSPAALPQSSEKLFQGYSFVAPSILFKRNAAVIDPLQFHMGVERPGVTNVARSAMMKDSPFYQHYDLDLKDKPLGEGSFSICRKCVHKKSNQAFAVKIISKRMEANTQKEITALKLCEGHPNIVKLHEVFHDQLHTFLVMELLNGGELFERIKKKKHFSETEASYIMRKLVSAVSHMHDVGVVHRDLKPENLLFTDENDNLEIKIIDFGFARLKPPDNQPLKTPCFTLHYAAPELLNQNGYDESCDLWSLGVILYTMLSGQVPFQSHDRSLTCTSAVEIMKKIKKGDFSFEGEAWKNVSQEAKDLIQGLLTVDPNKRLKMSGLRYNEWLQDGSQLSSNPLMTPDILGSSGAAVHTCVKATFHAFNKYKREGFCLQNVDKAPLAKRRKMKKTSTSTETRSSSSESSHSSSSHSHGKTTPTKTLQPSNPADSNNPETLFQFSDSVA
Chain of human MET Proto-Oncogene, Receptor Tyrosine Kinase (MET), MET (gene 4233) (P08581 whole entry, looked up): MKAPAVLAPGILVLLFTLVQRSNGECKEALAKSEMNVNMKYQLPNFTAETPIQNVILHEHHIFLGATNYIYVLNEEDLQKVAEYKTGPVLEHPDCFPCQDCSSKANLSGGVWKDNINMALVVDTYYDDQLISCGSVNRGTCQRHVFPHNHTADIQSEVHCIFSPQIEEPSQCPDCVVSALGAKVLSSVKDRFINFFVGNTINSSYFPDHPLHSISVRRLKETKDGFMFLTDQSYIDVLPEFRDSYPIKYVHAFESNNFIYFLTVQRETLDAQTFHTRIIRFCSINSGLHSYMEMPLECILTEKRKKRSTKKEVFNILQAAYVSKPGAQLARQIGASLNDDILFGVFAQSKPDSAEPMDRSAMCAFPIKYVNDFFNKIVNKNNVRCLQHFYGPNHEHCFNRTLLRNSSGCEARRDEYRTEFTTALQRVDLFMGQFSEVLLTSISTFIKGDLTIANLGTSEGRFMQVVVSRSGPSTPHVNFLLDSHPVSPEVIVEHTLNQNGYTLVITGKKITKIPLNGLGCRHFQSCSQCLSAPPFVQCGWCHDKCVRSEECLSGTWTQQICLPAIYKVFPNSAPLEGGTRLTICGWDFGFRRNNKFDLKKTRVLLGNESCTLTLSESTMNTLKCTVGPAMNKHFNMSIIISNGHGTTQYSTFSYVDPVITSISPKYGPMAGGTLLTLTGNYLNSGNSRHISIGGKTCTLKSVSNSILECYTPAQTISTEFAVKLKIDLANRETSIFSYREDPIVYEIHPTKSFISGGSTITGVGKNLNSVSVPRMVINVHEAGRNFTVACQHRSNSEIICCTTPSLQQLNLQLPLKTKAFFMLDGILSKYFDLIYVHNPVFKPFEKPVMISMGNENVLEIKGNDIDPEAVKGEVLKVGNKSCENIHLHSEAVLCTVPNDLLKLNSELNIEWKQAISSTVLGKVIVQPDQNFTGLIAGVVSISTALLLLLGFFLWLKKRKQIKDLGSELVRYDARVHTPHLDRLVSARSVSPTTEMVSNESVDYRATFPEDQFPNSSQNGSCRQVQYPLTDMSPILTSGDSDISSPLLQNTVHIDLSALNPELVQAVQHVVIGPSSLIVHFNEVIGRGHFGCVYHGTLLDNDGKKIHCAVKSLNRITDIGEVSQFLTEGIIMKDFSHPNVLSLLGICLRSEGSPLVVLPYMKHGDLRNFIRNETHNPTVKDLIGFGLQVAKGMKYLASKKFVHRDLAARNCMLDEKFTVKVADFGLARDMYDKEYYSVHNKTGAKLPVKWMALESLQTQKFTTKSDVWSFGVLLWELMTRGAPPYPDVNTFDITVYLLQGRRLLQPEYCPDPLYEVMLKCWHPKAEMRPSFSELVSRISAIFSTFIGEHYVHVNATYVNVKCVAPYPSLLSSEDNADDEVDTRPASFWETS
Chain of human MAP Kinase-Activated Protein Kinase 2 (MAPKAPK2), MAPKAPK2 (gene 9261) (P49137 whole entry, looked up): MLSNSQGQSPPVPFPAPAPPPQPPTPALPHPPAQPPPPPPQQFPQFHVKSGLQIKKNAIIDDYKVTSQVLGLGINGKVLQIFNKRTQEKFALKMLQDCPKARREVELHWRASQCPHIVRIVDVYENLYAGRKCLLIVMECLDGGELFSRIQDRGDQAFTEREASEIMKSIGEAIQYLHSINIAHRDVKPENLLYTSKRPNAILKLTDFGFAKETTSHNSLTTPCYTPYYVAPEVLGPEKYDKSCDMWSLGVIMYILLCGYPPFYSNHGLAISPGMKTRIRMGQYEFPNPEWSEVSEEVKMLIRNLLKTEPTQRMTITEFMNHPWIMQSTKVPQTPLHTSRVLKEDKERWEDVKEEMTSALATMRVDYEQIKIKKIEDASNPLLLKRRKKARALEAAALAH
Chain of human NIMA (Never In Mitosis Gene A)-Related Kinase 2 (NEK2), NEK2 (gene 4751) (P51955 whole entry, looked up): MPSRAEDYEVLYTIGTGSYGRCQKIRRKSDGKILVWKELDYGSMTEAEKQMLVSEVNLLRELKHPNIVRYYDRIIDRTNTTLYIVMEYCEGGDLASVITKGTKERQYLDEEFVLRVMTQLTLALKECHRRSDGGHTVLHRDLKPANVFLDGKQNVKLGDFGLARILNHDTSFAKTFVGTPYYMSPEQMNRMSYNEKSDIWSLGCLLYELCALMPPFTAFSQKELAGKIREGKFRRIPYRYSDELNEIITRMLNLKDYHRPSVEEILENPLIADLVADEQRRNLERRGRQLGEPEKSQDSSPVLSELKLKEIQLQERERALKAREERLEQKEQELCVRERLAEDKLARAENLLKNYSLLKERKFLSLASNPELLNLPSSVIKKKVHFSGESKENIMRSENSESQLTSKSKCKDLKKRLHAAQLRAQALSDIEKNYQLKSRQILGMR
Chain of human p21 Activated Kinase 4 (PAK4), PAK4 (gene 10298) (O96013 whole entry, looked up): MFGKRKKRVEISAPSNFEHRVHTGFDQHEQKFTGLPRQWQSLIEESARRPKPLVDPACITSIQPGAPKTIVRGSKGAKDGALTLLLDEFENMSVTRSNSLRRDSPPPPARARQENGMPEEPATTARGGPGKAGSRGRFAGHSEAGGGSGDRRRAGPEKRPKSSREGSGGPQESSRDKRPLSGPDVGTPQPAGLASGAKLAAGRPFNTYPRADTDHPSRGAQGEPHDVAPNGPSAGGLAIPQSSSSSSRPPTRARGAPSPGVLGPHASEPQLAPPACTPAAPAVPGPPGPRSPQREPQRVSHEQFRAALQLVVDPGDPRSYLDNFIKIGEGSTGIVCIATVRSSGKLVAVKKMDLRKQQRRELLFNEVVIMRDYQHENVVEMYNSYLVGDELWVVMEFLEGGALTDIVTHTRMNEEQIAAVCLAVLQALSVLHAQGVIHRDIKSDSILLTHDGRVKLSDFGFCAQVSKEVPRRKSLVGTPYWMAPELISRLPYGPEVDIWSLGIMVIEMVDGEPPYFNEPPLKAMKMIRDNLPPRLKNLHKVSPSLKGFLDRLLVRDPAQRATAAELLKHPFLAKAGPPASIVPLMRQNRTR
Chain of human Matrix Metalloproteinase-1 (MMP1), MMP1 (gene 4312) (P03956 whole entry, looked up): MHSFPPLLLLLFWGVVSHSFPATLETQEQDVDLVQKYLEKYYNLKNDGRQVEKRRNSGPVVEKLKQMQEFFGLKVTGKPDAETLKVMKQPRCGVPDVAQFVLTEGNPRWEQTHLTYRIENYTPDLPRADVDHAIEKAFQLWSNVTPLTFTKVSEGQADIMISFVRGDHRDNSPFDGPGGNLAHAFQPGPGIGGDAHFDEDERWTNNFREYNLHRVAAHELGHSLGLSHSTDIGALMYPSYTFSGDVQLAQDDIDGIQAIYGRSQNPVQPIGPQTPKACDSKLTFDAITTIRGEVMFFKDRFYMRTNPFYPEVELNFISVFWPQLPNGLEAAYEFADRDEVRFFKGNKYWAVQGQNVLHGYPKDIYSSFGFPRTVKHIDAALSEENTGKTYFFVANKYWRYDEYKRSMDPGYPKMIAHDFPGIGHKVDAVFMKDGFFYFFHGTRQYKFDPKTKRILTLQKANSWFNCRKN
Chain of human Matrix Metalloproteinase-7 (MMP7), MMP7 (gene 4316) (P09237 whole entry, looked up): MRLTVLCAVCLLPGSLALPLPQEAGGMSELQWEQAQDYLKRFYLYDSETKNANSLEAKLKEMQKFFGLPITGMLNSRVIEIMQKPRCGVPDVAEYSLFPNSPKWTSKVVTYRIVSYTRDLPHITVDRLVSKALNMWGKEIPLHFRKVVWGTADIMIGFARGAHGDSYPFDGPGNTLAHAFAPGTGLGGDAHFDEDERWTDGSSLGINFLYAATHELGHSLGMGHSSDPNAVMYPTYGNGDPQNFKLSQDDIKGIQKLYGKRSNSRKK
Chain of human Matrix Metalloproteinase-3 (MMP3), MMP3 (gene 4314) (P08254 whole entry, looked up): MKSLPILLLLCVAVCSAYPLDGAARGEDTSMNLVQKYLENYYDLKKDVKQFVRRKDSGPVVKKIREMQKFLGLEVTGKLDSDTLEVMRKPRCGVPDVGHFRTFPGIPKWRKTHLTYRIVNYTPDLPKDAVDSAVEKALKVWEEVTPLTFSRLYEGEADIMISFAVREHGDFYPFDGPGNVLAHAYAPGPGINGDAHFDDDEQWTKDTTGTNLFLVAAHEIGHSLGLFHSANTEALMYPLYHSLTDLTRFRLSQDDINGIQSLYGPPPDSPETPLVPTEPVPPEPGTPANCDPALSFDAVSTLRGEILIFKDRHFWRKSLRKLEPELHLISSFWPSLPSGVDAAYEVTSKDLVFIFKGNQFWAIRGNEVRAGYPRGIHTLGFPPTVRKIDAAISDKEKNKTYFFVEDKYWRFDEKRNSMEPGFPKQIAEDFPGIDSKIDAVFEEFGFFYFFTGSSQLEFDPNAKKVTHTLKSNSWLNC

Clc1cccc(Cl)c1Cl
outcome [1]: inactive | AC50 [2]: 11.5 µM (active) | outcome [3]: inactive | outcome [4]: inactive | outcome [5]: inactive

N#Cc1cccnc1
outcome [6]: inactive | outcome [1]: inactive | outcome [4]: inactive | outcome [5]: inactive

CCCCCCCCCCCCOS(=O)(=O)O
AC50 [1]: 25.4 µM (active) | AC50 [7]: 7.91 µM (active) | outcome [5]: inactive

CN(C)C(=S)S
outcome [5]: inactive

CCCCCCCCCCCCc1cccc(S(=O)(=O)O)c1
AC50 [6]: 34.3 µM (active) | AC50 [1]: 17.8 µM (active) | AC50 [7]: 9.41 µM (active) | AC50 [8]: 12.9 µM (active) | AC50 [3]: 25.2 µM (active) | AC50 [4]: 12.2 µM (active)

COc1ccccc1N
outcome [6]: inactive

COc1nn(C(=O)NS(=O)(=O)c2ccccc2OC(F)(F)F)c(=O)n1C
outcome [9]: inactive | AC50 [5]: 17.4 µM (active)

O=C(N[C@H]1CN2CCC1CC2)c1ccc2c(c1)OCCO2
outcome [6]: inactive | outcome [1]: inactive | outcome [5]: inactive | outcome [10]: inactive

CC(C)O.CC(C)O.OCCN(CCO)CCO.OCCN(CCO)CCO.[Ti]
AC50 [6]: 0.00624 µM (active) | AC50 [1]: 25 µM (active) | AC50 [3]: 0.109 µM (active) | AC50 [4]: 17.5 µM (active) | AC50 [5]: 0.00229 µM (active)

From PubChem BioAssay (EPA / NIEHS)
